Reference: paper PMC11006913
Positions count from the first letter of the chain named.

Columns and labels:
Experiment in all cases: PBM; 200 nM protein, PBS
Conditions in all cases: dsDNA, one strand shown
CRX [1] = target: CRX (Homo sapiens, UniProt O43186 26-111)
VENTX [2] = target: T1, VENTX (Homo sapiens, UniProt O95231 78-163, R121Q)
T1 sequence: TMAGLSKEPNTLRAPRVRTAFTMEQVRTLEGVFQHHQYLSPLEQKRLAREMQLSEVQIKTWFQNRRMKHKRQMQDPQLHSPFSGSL

VENTX [3] = target: T2, VENTX (Homo sapiens, UniProt O95231 78-163, Y115F)
T2 sequence: T1 sequence with Y38F, Q44R

CRX [4] = target: CRX (Homo sapiens, UniProt O43186 26-111, E42D)
CRX (Homo sapiens, UniProt O43186 26-111, E42D), sequence (O43186 26-111 E42D): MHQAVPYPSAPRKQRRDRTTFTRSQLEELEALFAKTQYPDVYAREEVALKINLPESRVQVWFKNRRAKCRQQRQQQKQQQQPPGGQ

PITX2 = PITX2 (Homo sapiens, UniProt Q99697 72-157)
SIX6 [5] = target: T3, SIX6 (Homo sapiens, UniProt O95475 114-200, L167I)
T3 sequence: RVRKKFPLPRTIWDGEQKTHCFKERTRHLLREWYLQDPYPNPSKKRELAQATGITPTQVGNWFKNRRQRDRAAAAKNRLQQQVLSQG

SIX6 [6] = target: T4, SIX6 (Homo sapiens, UniProt O95475 114-200, L143V)
T4 sequence: T3 sequence with L30V, I54L

SIX6 [7] = target: T5, SIX6 (Homo sapiens, UniProt O95475 114-200, H141N)
T5 sequence: T3 sequence with H28N, I54L

SIX6 [8] = target: T6, SIX6 (Homo sapiens, UniProt O95475 114-200, T165P)
T6 sequence: T3 sequence with T52P, I54L

SIX6 [9] = target: T7, SIX6 (Homo sapiens, UniProt O95475 114-200, L167M)
T7 sequence: T3 sequence with I54M

SIX6 [10] = target: T8, SIX6 (Homo sapiens, UniProt O95475 114-200, L143M)
T8 sequence: T3 sequence with L30M, I54L

SIX6 [11] = target: T9, SIX6 (Homo sapiens, UniProt O95475 114-200, L143I)
T9 sequence: T3 sequence with L30I, I54L

SIX6 [12] = target: T10, SIX6 (Homo sapiens, UniProt O95475 114-200, T165G)
T10 sequence: T3 sequence with T52G, I54L

SIX6 [13] = target: T11, SIX6 (Homo sapiens, UniProt O95475 114-200, T139Q)
T11 sequence: T3 sequence with T26Q, I54L

SIX6 [14] = target: T12, SIX6 (Homo sapiens, UniProt O95475 114-200, T165A)
T12 sequence: T3 sequence with T52A, I54L

SIX6 [15] = target: T13, SIX6 (Homo sapiens, UniProt O95475 114-200, L167V)
T13 sequence: T3 sequence with I54V

SIX6 [16] = target: T14, SIX6 (Homo sapiens, UniProt O95475 114-200)
T14 sequence: T3 sequence with I54L

SIX6 [17] = target: T15, SIX6 (Homo sapiens, UniProt O95475 114-200, T165I)
T15 sequence: T3 sequence with T52I, I54L

CRX [18] = target: CRX (Homo sapiens, UniProt O43186 26-111, R41L)
CRX (Homo sapiens, UniProt O43186 26-111, R41L), sequence (O43186 26-111 R41L): as the sequence (O43186 26-111 E42D) above, with R16L, D17E counted along it

VENTX [19] = target: T16, VENTX (Homo sapiens, UniProt O95231 78-163)
T16 sequence: T1 sequence with Q44R

HOXC10 [20] = target: HOXC10 (Homo sapiens, UniProt Q9NYD6 254-340)
HOXC10 (Homo sapiens, UniProt Q9NYD6 254-340), sequence (Q9NYD6 254-340): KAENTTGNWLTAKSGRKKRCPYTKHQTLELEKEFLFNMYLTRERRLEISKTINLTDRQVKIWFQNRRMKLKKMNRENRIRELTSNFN

MSX2 [21] = target: MSX2 (Homo sapiens, UniProt P35548 130-214, R199I)
MSX2 (Homo sapiens, UniProt P35548 130-214, R199I), sequence (P35548 130-214 R199I): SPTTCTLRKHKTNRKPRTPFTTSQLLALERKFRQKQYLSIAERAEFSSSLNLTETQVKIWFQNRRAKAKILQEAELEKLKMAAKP

HOXC10 [22] = target: HOXC10 (Homo sapiens, UniProt Q9NYD6 254-340, K271E)
HOXC10 (Homo sapiens, UniProt Q9NYD6 254-340, K271E), sequence (Q9NYD6 254-340 K271E): as the sequence (Q9NYD6 254-340) above, with K18E counted along it

MSX2 [23] = target: MSX2 (Homo sapiens, UniProt P35548 130-214)
MSX2 (Homo sapiens, UniProt P35548 130-214), sequence (P35548 130-214): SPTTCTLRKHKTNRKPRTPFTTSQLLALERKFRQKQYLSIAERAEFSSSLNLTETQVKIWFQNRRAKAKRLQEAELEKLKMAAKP

MSX2 [24] = target: MSX2 (Homo sapiens, UniProt P35548 130-214, F161Y)
MSX2 (Homo sapiens, UniProt P35548 130-214, F161Y), sequence (P35548 130-214 F161Y): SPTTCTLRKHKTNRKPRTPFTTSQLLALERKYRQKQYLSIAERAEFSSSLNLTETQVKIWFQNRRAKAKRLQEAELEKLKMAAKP

CRX (Homo sapiens, UniProt O43186 26-111), sequence (O43186 26-111): as the sequence (O43186 26-111 E42D) above, with D17E counted along it

GCAGATTA was tested, and the binding signal (CRX [1]) was 13 upbm affinity estimate (log intensity, higher = more binding, comparable within an allelic series), the binding signal (VENTX [2]) was 10.3 upbm affinity estimate (log intensity, higher = more binding, comparable within an allelic series) and the binding signal (VENTX [3]) was 10.4 upbm affinity estimate (log intensity, higher = more binding, comparable within an allelic series). For the same sequence, the binding signal (CRX [4]) was 13 upbm affinity estimate (log intensity, higher = more binding, comparable within an allelic series) and the binding signal (PITX2) was 12.3 upbm affinity estimate (log intensity, higher = more binding, comparable within an allelic series).

With AGGTGCCC the binding signal (CRX [1]) was 8.39 upbm affinity estimate (log intensity, higher = more binding, comparable within an allelic series), the binding signal (SIX6 [5]) was 8.91 upbm affinity estimate (log intensity, higher = more binding, comparable within an allelic series) and the binding signal (SIX6 [6]) was 8.83 upbm affinity estimate (log intensity, higher = more binding, comparable within an allelic series). For the same sequence, the binding signal (SIX6 [7]) was 8.91 upbm affinity estimate (log intensity, higher = more binding, comparable within an allelic series), the binding signal (SIX6 [8]) was 8.95 upbm affinity estimate (log intensity, higher = more binding, comparable within an allelic series) and the binding signal (SIX6 [9]) was 8.85 upbm affinity estimate (log intensity, higher = more binding, comparable within an allelic series). For the same sequence, the binding signal (SIX6 [10]) was 8.84 upbm affinity estimate (log intensity, higher = more binding, comparable within an allelic series), the binding signal (SIX6 [11]) was 8.86 upbm affinity estimate (log intensity, higher = more binding, comparable within an allelic series) and the binding signal (SIX6 [12]) was 8.89 upbm affinity estimate (log intensity, higher = more binding, comparable within an allelic series). The binding signal (SIX6 [13]) was 8.92 upbm affinity estimate (log intensity, higher = more binding, comparable within an allelic series), the binding signal (CRX [4]) was 8.38 upbm affinity estimate (log intensity, higher = more binding, comparable within an allelic series) and the binding signal (SIX6 [14]) was 8.85 upbm affinity estimate (log intensity, higher = more binding, comparable within an allelic series). For the same sequence, the binding signal (SIX6 [15]) was 8.9 upbm affinity estimate (log intensity, higher = more binding, comparable within an allelic series), the binding signal (SIX6 [16]) was 8.78 upbm affinity estimate (log intensity, higher = more binding, comparable within an allelic series) and the binding signal (SIX6 [17]) was 8.87 upbm affinity estimate (log intensity, higher = more binding, comparable within an allelic series). For the same sequence, the binding signal (CRX [18]) was 8.35 upbm affinity estimate (log intensity, higher = more binding, comparable within an allelic series).

In the case of CAGATTAG, the binding signal (CRX [1]) was 13.1 upbm affinity estimate (log intensity, higher = more binding, comparable within an allelic series), the binding signal (VENTX [2]) was 10.6 upbm affinity estimate (log intensity, higher = more binding, comparable within an allelic series) and the binding signal (VENTX [3]) was 10.7 upbm affinity estimate (log intensity, higher = more binding, comparable within an allelic series). For the same sequence, the binding signal (CRX [4]) was 13.1 upbm affinity estimate (log intensity, higher = more binding, comparable within an allelic series), the binding signal (PITX2) was 12.3 upbm affinity estimate (log intensity, higher = more binding, comparable within an allelic series) and the binding signal (CRX [18]) was 12.6 upbm affinity estimate (log intensity, higher = more binding, comparable within an allelic series).

CTGCTGGC was tested, and the binding signal (CRX [1]) was 8.31 upbm affinity estimate (log intensity, higher = more binding, comparable within an allelic series), the binding signal (VENTX [2]) was 7.75 upbm affinity estimate (log intensity, higher = more binding, comparable within an allelic series) and the binding signal (SIX6 [5]) was 8.86 upbm affinity estimate (log intensity, higher = more binding, comparable within an allelic series). For the same sequence, the binding signal (VENTX [19]) was 7.86 upbm affinity estimate (log intensity, higher = more binding, comparable within an allelic series), the binding signal (SIX6 [6]) was 8.74 upbm affinity estimate (log intensity, higher = more binding, comparable within an allelic series) and the binding signal (HOXC10 [20]) was 9.92 upbm affinity estimate (log intensity, higher = more binding, comparable within an allelic series). For the same sequence, the binding signal (SIX6 [7]) was 8.87 upbm affinity estimate (log intensity, higher = more binding, comparable within an allelic series), the binding signal (SIX6 [8]) was 8.81 upbm affinity estimate (log intensity, higher = more binding, comparable within an allelic series) and the binding signal (VENTX [3]) was 7.71 upbm affinity estimate (log intensity, higher = more binding, comparable within an allelic series). The binding signal (SIX6 [9]) was 8.92 upbm affinity estimate (log intensity, higher = more binding, comparable within an allelic series), the binding signal (SIX6 [10]) was 8.85 upbm affinity estimate (log intensity, higher = more binding, comparable within an allelic series) and the binding signal (SIX6 [11]) was 8.83 upbm affinity estimate (log intensity, higher = more binding, comparable within an allelic series). The binding signal (SIX6 [12]) was 8.91 upbm affinity estimate (log intensity, higher = more binding, comparable within an allelic series), the binding signal (SIX6 [13]) was 8.84 upbm affinity estimate (log intensity, higher = more binding, comparable within an allelic series) and the binding signal (CRX [4]) was 8.3 upbm affinity estimate (log intensity, higher = more binding, comparable within an allelic series). For the same sequence, the binding signal (MSX2 [21]) was 9.25 upbm affinity estimate (log intensity, higher = more binding, comparable within an allelic series), the binding signal (SIX6 [14]) was 8.81 upbm affinity estimate (log intensity, higher = more binding, comparable within an allelic series) and the binding signal (HOXC10 [22]) was 9.97 upbm affinity estimate (log intensity, higher = more binding, comparable within an allelic series). For the same sequence, the binding signal (MSX2 [23]) was 9.22 upbm affinity estimate (log intensity, higher = more binding, comparable within an allelic series), the binding signal (SIX6 [15]) was 8.93 upbm affinity estimate (log intensity, higher = more binding, comparable within an allelic series) and the binding signal (SIX6 [16]) was 8.83 upbm affinity estimate (log intensity, higher = more binding, comparable within an allelic series). The binding signal (SIX6 [17]) was 8.82 upbm affinity estimate (log intensity, higher = more binding, comparable within an allelic series), the binding signal (MSX2 [24]) was 9.31 upbm affinity estimate (log intensity, higher = more binding, comparable within an allelic series) and the binding signal (CRX [18]) was 8.2 upbm affinity estimate (log intensity, higher = more binding, comparable within an allelic series).
